From ChEMBL document CHEMBL1961873, “Compounds: GSK PKIS; Assays: Nanosyn kinase panel” (2012)

Tests used:
[1] = tested on: Epidermal growth factor receptor (Homo sapiens), P00533 [T790M]; settings: at 1 µM
[2] = tested on: Epidermal growth factor receptor (Homo sapiens), P00533 [L858R,T790M]; settings: at 0.1 µM
[3] = tested on: Epidermal growth factor receptor (Homo sapiens), P00533 [L858R,T790M]; settings: at 1 µM
[4] = molecular target: Ephrin type-A receptor 2 (Homo sapiens) (UniProt P29317); settings: at 0.1 µM
[5] = molecular target: Ephrin type-A receptor 2 (Homo sapiens) (UniProt P29317); settings: at 1 µM
[6] = molecular target: T1, Ephrin type-A receptor 3 (Homo sapiens) (UniProt P29320); settings: at 0.1 µM
T1 sequence (whole entry): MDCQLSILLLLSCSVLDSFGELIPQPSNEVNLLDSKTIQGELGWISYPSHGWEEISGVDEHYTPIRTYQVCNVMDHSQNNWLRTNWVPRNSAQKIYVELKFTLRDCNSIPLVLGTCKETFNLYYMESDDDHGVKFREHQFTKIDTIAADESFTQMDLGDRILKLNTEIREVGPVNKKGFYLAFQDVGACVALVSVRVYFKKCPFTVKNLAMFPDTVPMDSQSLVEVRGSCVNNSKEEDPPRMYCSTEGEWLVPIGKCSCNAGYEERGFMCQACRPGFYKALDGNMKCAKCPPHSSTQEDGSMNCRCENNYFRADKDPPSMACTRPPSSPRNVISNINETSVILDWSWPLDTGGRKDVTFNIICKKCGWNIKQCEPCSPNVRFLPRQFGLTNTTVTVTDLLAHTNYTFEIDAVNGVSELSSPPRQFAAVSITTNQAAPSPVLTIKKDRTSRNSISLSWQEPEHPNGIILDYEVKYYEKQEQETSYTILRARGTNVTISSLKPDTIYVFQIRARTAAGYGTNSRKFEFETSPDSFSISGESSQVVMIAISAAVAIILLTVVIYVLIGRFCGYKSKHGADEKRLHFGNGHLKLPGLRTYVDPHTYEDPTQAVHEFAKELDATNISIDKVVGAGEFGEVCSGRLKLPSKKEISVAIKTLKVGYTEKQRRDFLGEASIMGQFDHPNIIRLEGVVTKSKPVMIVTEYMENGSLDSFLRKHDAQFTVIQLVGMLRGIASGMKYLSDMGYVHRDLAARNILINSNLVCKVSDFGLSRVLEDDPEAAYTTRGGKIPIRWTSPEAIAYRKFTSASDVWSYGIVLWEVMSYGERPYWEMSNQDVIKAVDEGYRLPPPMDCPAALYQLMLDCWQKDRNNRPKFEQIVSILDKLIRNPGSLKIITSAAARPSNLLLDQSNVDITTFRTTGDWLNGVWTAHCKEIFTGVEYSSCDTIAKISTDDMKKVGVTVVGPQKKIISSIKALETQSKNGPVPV

[7] = molecular target: T1, Ephrin type-A receptor 3 (Homo sapiens); settings: at 1 µM
[8] = molecular target: Ephrin type-A receptor 4 (Homo sapiens) (UniProt P54764); settings: at 0.1 µM
[9] = molecular target: Ephrin type-A receptor 4 (Homo sapiens) (UniProt P54764); settings: at 1 µM
[10] = molecular target: T2, Ephrin type-B receptor 2 (Homo sapiens) (UniProt P29323); settings: at 0.1 µM;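 further: reported as mean inhibition of EPHB2, from the GSK PKIS dataset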
T2 sequence (whole entry): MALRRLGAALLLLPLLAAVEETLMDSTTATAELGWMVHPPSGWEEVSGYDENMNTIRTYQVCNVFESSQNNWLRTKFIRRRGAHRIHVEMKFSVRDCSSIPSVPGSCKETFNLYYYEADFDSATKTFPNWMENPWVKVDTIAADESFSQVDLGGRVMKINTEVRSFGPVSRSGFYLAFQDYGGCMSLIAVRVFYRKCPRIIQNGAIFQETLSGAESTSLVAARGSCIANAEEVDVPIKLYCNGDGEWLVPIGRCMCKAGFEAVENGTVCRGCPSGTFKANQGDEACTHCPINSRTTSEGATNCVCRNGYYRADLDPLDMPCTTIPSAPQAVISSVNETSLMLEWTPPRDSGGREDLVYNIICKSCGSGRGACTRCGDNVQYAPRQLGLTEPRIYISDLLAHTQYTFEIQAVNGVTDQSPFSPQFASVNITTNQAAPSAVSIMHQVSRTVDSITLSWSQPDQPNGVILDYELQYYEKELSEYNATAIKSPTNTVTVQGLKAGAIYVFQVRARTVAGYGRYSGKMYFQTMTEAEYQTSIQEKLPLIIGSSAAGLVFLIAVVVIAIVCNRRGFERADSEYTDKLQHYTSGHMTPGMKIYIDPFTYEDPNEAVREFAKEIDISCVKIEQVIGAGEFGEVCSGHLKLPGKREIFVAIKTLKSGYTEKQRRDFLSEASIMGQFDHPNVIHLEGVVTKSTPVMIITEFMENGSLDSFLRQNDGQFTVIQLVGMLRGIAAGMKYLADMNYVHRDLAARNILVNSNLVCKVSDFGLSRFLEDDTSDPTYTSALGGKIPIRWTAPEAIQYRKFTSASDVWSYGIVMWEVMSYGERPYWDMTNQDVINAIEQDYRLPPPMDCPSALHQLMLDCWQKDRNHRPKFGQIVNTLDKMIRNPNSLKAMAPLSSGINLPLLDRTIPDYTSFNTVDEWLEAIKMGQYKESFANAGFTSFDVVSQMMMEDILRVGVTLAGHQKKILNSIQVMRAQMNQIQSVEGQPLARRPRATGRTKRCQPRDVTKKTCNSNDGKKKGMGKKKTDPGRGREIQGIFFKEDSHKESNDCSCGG

Sequence of Epidermal growth factor receptor (Homo sapiens), P00533 [T790M] (P00533 whole entry T790M): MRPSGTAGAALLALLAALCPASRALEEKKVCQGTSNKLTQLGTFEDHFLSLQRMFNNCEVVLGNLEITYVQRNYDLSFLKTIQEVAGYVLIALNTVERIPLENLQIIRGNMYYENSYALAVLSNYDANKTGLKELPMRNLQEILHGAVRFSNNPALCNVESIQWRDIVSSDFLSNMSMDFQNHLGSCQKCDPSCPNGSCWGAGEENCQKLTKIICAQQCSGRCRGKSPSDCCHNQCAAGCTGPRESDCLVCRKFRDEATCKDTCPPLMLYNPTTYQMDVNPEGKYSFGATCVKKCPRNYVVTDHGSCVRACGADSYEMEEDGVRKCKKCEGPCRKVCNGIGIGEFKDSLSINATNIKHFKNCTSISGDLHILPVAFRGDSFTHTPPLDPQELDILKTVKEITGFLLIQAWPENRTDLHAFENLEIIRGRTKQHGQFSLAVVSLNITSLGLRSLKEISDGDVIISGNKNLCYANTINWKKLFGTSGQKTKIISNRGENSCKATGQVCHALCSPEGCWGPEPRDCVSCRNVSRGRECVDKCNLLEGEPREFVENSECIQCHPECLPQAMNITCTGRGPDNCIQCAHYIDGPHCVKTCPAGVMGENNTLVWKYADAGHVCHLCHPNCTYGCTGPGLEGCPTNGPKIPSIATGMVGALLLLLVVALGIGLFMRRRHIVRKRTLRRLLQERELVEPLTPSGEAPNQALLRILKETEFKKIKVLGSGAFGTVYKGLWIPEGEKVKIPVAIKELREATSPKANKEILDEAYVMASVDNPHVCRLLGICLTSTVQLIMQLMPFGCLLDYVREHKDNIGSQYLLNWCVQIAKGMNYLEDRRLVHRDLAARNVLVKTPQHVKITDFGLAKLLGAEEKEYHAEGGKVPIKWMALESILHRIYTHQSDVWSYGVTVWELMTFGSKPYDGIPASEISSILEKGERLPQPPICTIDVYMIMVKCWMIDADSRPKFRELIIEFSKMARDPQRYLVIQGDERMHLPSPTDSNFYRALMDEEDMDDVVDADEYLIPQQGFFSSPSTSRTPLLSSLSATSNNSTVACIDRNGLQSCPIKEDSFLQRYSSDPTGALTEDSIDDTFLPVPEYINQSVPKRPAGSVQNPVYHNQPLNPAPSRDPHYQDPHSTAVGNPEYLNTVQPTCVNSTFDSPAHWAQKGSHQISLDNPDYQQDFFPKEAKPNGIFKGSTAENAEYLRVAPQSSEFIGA
Sequence of Epidermal growth factor receptor (Homo sapiens), P00533 [L858R,T790M] (P00533 whole entry T790M/L858R, looked up): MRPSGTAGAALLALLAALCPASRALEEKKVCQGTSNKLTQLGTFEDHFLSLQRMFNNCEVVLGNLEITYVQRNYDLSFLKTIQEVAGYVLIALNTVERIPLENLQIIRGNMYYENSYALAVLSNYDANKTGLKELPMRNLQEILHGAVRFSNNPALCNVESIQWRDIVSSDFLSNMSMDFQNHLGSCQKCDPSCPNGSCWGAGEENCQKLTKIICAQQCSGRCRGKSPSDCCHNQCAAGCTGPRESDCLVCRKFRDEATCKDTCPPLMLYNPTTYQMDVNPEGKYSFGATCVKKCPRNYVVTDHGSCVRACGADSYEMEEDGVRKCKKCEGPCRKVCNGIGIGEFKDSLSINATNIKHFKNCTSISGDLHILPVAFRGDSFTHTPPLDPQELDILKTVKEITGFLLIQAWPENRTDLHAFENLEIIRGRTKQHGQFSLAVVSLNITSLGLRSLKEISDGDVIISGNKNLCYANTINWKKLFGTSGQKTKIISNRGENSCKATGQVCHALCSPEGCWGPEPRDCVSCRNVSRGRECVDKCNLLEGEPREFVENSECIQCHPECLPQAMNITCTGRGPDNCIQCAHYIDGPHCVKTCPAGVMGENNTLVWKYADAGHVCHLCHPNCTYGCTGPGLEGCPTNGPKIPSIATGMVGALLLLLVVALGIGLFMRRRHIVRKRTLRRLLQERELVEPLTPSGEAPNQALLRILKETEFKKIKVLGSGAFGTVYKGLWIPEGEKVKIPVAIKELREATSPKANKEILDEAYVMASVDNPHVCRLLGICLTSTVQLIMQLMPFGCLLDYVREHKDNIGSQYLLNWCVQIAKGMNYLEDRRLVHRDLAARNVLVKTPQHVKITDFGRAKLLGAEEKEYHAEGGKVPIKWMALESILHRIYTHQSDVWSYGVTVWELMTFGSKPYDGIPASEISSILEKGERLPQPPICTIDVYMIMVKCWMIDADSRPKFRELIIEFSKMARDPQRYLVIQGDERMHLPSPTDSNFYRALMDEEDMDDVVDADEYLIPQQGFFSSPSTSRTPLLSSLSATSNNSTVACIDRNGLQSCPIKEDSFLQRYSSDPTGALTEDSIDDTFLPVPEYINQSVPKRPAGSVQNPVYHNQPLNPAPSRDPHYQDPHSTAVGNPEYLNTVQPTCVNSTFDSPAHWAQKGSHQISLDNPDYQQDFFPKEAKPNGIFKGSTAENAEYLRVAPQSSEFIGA
Sequence of Ephrin type-A receptor 2 (Homo sapiens) (P29317 whole entry): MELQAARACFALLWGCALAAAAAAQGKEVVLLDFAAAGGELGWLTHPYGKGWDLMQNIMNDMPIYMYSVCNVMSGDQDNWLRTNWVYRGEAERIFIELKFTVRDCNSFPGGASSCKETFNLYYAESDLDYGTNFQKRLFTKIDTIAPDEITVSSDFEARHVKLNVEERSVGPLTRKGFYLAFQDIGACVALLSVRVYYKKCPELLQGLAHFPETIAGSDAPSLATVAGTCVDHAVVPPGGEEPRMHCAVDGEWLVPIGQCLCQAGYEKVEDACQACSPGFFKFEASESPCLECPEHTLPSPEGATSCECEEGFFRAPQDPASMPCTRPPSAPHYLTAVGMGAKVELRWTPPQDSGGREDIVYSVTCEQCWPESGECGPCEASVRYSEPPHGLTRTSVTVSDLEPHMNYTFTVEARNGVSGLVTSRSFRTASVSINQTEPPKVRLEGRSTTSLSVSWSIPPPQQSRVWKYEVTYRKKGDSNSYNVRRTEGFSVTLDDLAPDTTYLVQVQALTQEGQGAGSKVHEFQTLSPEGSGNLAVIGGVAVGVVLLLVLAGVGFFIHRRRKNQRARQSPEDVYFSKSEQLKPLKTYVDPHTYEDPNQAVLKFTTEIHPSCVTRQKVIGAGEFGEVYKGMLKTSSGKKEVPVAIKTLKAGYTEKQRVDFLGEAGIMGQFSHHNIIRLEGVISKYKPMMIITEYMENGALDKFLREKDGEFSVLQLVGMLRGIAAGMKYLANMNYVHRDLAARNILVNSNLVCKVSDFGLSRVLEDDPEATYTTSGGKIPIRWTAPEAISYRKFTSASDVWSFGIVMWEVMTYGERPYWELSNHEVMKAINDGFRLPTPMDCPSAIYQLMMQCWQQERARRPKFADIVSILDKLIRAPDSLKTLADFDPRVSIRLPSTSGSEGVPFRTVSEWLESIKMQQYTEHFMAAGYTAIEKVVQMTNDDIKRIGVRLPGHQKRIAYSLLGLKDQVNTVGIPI
Sequence of Ephrin type-A receptor 4 (Homo sapiens) (P54764 whole entry): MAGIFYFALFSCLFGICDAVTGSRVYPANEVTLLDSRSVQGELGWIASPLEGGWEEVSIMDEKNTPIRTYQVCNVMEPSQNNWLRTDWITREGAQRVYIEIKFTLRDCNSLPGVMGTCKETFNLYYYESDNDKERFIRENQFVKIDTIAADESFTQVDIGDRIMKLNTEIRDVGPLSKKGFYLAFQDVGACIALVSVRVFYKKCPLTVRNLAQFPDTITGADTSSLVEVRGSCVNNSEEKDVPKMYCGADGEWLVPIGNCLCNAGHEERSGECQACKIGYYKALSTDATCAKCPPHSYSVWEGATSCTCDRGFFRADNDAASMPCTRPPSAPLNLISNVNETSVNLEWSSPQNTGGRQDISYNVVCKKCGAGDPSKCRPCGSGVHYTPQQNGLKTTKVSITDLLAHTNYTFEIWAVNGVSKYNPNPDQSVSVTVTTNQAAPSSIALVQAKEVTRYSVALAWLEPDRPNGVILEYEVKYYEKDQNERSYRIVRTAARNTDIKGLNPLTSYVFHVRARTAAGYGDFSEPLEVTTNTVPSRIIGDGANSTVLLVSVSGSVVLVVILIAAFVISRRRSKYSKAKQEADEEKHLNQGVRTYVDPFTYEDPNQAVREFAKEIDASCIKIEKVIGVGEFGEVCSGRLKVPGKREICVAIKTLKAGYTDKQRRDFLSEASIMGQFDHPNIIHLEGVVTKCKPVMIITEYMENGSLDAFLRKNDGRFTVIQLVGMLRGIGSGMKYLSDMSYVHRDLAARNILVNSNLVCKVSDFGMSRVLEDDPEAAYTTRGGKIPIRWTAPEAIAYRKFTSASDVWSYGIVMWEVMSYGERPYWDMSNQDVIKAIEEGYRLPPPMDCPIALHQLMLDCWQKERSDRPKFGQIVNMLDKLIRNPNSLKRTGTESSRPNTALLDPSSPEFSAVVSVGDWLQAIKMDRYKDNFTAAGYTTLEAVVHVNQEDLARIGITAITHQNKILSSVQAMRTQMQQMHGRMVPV

Row | SMILES | inhibition [1] [%] | inhibition [2] [%] | inhibition [3] [%] | inhibition [4] [%] | inhibition [5] [%] | inhibition [6] [%] | inhibition [7] [%] | inhibition [8] [%] | inhibition [9] [%] | inhibition [10] [%]
1 | C[C@@H](Oc1cc(-n2cnc3ccc(OC[C@@H](O)CO)cc32)sc1C(N)=O)c1ccccc1Cl | -1.48 | -1.15 | -0.33 | -4.23 | -4.51 | -2.37 | 1.69 | -2.22 | -0.2 | -0.2
2 | CC(C)c1ccc(Nc2nccc(-c3cnn4ncccc34)n2)cc1 | 2.45 | -0.56 | 2.24 | -0.98 | 0.28 | 1.96 | 4.55 | 8.08 | 10.3 | 7.64
3 | Nc1nccc(-c2c(-c3ccc(F)cc3)ncn2CCCN2CCOCC2)n1 | 3.66 | 3.71 | 0.56 | -0.08 | 0.96 | 0.74 | 3.02 | 7.96 | 9.12 | 4.96
4 | O=C1Nc2ccc(-c3cccnc3)cc2C1=Cc1cc(Br)c(O)c(Br)c1 | 0.57 | 2.96 | 5.14 | 2.12 | 0.76 | 4.82 | 3.94 | 3.36 | 5.16 | 7.83
5 | ON=C1CCc2cc(-c3nc(C4CCNCC4)[nH]c3-c3ccncc3)ccc21 | -1.84 | -1.88 | 0.18 | 1.25 | 0.6 | 0.3 | -2.2 | -1.9 | -7.94 | -5.22
6 | COc1cc2ncnc(Nc3ccc(C)c(O)c3)c2cc1OC | 31.2 | 3.9 | 13.5 | 2.35 | 10.6 | 6.24 | 16.7 | 15.9 | 49.9 | 11.1
7 | CCOc1nccc2c1nc(-c1nonc1N)n2CC | 5.62 | -0.04 | 4.96 | 2.57 | 1.93 | 2.43 | 6.98 | 11.7 | -8.98 | 9.96
8 | Cc1ccc(C(=O)NC2CC2)cc1-c1ccc2[nH]ncc2c1 | -3.14 | -2.32 | -5.63 | -1.76 | -1.67 | -6.73 | -6.53 |  | -8.91 | 
9 | CN(C)c1cc2c(Nc3ccc4c(cnn4Cc4ccccc4)c3)ncnc2cn1 |  |  |  | 0.12 | 0.17 | 3.01 | 3.25 | 6.93 | 2.96 | 2.52
10 | NC(=O)c1cccc(Nc2nccc(Nc3cccc(F)c3)n2)c1 | 1.97 | -1.09 | 2.58 | -0.63 | 17.9 | 0.42 | 7.65 | 5.65 | 29.1 | 3.44
11 | Nc1nccc(C#Cc2cncnc2Nc2ccc(OCc3cccc(F)c3)c(Cl)c2)n1 |  |  |  | 0.65 | 1.27 | 1.8 | 3.27 | 6.14 | -0.84 | 9.67
12 | [O-][S+]1CCN(Cc2ccc(-c3ccc4ncnc(Nc5ccc(OCc6ccccc6)c(Cl)c5)c4c3)o2)CC1 |  |  |  | -3.15 | -2.96 | -1.64 | -1.69 | 2.8 | 3.82 | 6.04
13 | CS(=O)(=O)CCNCc1nc(-c2ccc3ncnc(Nc4ccc(OCc5cccc(C(F)(F)F)c5)cc4)c3c2)cs1 | -0.12 | -2.33 | -3.57 | 1.44 | 0.05 | 2.99 | 3.51 | 0.66 | 7.07 | 0.86
14 | CN(C)CCCn1c(-c2nonc2N)nc2cnccc21 | 4.68 | -0.67 | 3.5 | 0.86 | 0.27 | 4.17 | 5.42 | 4.85 | 3.54 | 3.03
15 | CN(C)C(=O)O[C@@H]1CN[C@@H](C#Cc2cc3ncnc(Nc4ccc(OCc5cccc(F)c5)c(Cl)c4)c3s2)C1 |  |  |  | -0.17 | 1.05 | 5.64 | 1.99 | 1.85 | -8.34 | 0.71
16 | NS(=O)(=O)c1cccc(-c2cc3ccncc3cc2OCc2ccccc2)c1 | 1.71 | 1.48 | 0.67 | 1.97 | 1.53 | 2.7 | 3.87 | 8.09 | 5.03 | 4.23
17 | Cc1ccc2c(c1)/C(=N/Nc1ccc(S(N)(=O)=O)cc1)C(=O)N2 | -3 | -4.55 | -2.96 | 1.34 |  | -0.01 | 2.43 | -0.11 | -5.42 | -2.4

Row | SMILES | inhibition [1] [%] | inhibition [2] [%] | inhibition [3] [%] | inhibition [4] [%] | inhibition [5] [%] | inhibition [6] [%] | inhibition [7] [%] | inhibition [8] [%] | inhibition [9] [%] | inhibition [10] [%]
18 | Cc1cc(Cl)cc2c1NC(=O)C2=NNc1ccc(S(N)(=O)=O)cc1 | 3.73 | -0.55 | 2.83 | 1.34 | 1.02 | 3.32 | 2.87 | 6.66 | 7.34 | 4.48
19 | N#Cc1cccc(Nc2nccc(-c3cnn4ncccc34)n2)c1 | 6.4 | 0.25 | 9.41 | 2.26 | 15 | 8.11 | 19.2 | 13 | 43.8 | 15.1
20 | Cc1ccc2c(-c3ccnc(Nc4cccc(C(F)(F)F)c4)n3)c(-c3ccccc3)nn2n1 | 57.7 | 35.2 | 87.6 | 0.69 | 4.04 | 5.98 | 15.1 | 8.59 | 33.9 | 17.6
21 | CN(C)C(=O)O[C@H]1CN[C@H](C#Cc2cc3ncnc(Nc4ccc(OCc5cccc(F)c5)c(Cl)c4)c3s2)C1 |  |  |  | -0.69 | 0.86 | 2.97 | 4.79 | 7.54 | 8.32 | 9.47
22 | COc1cccc(-n2ncc3c(N/N=C/c4ccc(S(C)(=O)=O)cc4)ncnc32)c1 | 0.63 | 0.79 | 5.78 | -3.2 | 1.45 | -2.15 | -1.2 | 7.26 | 11.7 | 5.46
23 | c1ccc(Nc2ncc(-c3ccccc3)o2)cc1 | 3.42 | -0.6 | 3.56 | 1.18 | 0.47 | 3.55 | 4.8 | 7.56 | 12.1 | 7.58
24 | NS(=O)(=O)c1ccc(-c2cc3ccncc3cc2OCc2ccccc2)cc1 | 4.44 | 2.11 | 2.39 | 0.69 | 0.7 | 2.29 | 3.77 | 9.03 | 10.4 | 7.31
25 | CN1CCN(C(=O)c2ccc(NC(=O)Nc3ccc(N(C)c4ccnc(Nc5ccc(CS(C)(=O)=O)cc5)n4)cc3)cc2)CC1 | 1.47 | -1.16 | 2.86 | 0.47 | 5.09 | 0.72 | 4.49 | 5.53 | 22.9 | 8.44
26 | CN(c1ccc(NC(=O)Nc2ccc(OC(F)(F)F)cc2)cc1)c1ccnc(Nc2cccc(S(N)(=O)=O)c2)n1 | 1.56 | 2.59 | 2.24 | 3.48 | 35.4 | 5.58 | 18.3 | 9.59 | 59.8 | 10.9
27 | Cc1ccc(O)cc1Nc1ccnc2ccc(S(C)(=O)=O)cc12 | 7.86 | 4.88 | 5.18 | 91.3 | 95.7 | 92.2 | 81.5 | 89.3 | 93.5 | 83.6
28 | NS(=O)(=O)c1cccc(Nc2cc(-c3ccc(F)cc3)n[nH]2)c1 | 3.89 | 0.96 | 2.35 | 0.44 | 0.73 | 4.22 | 4.16 | 8.18 | 10 | 5.43
29 | FC(F)(F)c1ccc(-c2nn3ncccc3c2-c2ccnc(Nc3ccc4c(c3)OCCO4)n2)cc1 | 7.94 | 0.49 | 10.3 | 4.63 | 3.45 | 0.34 | 2.49 | 1.05 | 21.2 | 3.69
30 | NS(=O)(=O)c1ccc(NC=C2C(=O)Nc3ccc4ncsc4c32)cc1 | 2.64 | 3.17 | 9.63 | 2.13 | 7.25 | 5.57 | 12.8 | 11.3 | 33.7 | 4.62
31 | Nc1ccc(C#Cc2cncnc2Nc2ccc(OCc3cccc(F)c3)c(Cl)c2)cc1 | 2.68 | -0.93 | 0.42 | 0.44 | 0.03 | 3.68 | 3.02 | 6.49 | 8.04 | 1.34
32 | O=C(Nc1ccc(Oc2ccc3[nH]c(NC(=O)c4ccco4)nc3c2)cc1)Nc1cc(C(F)(F)F)ccc1F | -1.32 | 1.13 | 0.64 | 18.8 | 82.8 | 4.15 | 15.9 | 36.3 | 86.9 | 36.1
33 | CC(C)c1ccc2c(c1)NC(=O)/C2=N/Nc1ccc(S(N)(=O)=O)cc1 | -1.35 | -0.97 | -2.16 | -2 | -1.68 | -0.36 | 1.64 | 3.01 | 5.06 | 0.18
34 | COc1cccc(-n2ncc3c(N/N=C/c4ccc(C)cc4)ncnc32)c1 | 2.25 | 1.79 | 2.55 | 2.45 | 1.1 | 3.28 | 3.46 | 7.44 | 11.3 | 6.77
